Data from the antibiotic and cytotoxicity screens of Wong et al. (2023).
Out of some 39,000 compounds screened, about 3,300 (8.5%) were called active. The list comes from a sample in which actives are over-represented; it also holds similar structures and randomly drawn compounds.

System: HepG2
Assay: cytotoxicity call (relative viability < 0.9)
Details: 10 µM

Compound | cytotoxicity call
C[C@@H]1CN([C@@H](C)CO)C(=O)c2cc(NS(=O)(=O)c3ccc(Cl)cc3)ccc2O[C@H]1CN(C)Cc1ccc(C(F)(F)F)cc1 | inactive
C[C@H]1CN([C@@H](C)CO)C(=O)c2cccc(NC(=O)c3cnccn3)c2O[C@H]1CN(C)Cc1ccccc1 | inactive
C[C@H](CO)N1C[C@H](C)[C@H](CN(C)S(=O)(=O)c2ccc(F)cc2)Oc2ccc(NC(=O)CCCN(C)C)cc2C1=O | inactive
COc1ccc2c(c1)/C(=N\O)C(=O)N2 | inactive
CCOC(=O)CCc1n[nH]c(=O)[nH]c1=O | inactive
O=C(NC[C@@H](O)CO)[C@]1(CCS(=O)(=O)c2ccccc2)N=C(c2ccc(OCCCO)cc2)O[C@@H]1c1ccccc1 | inactive
CC(=O)N(C)C[C@H]1Oc2cc(C#CCN(C)C)ccc2S(=O)(=O)N([C@@H](C)CO)C[C@@H]1C | inactive
C[C@H]1CN([C@@H](C)CO)C(=O)c2cc(NS(=O)(=O)c3ccccc3)ccc2O[C@@H]1CN(C)C(=O)Nc1cccc2ccccc12 | inactive
COc1ccc([Si](C)(C)[C@@H]2[C@@H](CC(=O)N3Cc4ccccc4C[C@H]3CO)O[C@]3(C(=O)N(Cc4cccc(N5CCC5=O)c4)c4ccccc43)[C@H]2C)cc1 | inactive
C[C@@H]1CN([C@@H](C)CO)C(=O)Cc2cc(NC(=O)Cc3ccccc3)ccc2O[C@H]1CN(C)Cc1ccc(-c2ccccc2)cc1 | inactive
COc1ccc(NC(=O)Nc2ccc3c(c2)C(=O)N([C@@H](C)CO)C[C@@H](C)[C@H](CN(C)CC2CCCCC2)O3)cc1 | inactive
CO[C@H]1CN(C)C(=O)c2cc(NC(=O)CC(F)(F)F)ccc2OC[C@@H](C)N(S(=O)(=O)c2cn(C)cn2)C[C@H]1C | inactive
c1ccc(CNC2CCCCC2)nc1 | inactive
C[C@@H]1CCCCO[C@@H](CN(C)S(=O)(=O)c2ccc(Cl)cc2)[C@@H](C)CN([C@@H](C)CO)C(=O)c2cc(NC(=O)Nc3ccc4c(c3)OCO4)ccc2O1 | inactive
C[C@@H]1CCCCO[C@@H](CN(C)C(=O)CCC(F)(F)F)[C@@H](C)CN([C@H](C)CO)C(=O)c2cc(NS(=O)(=O)c3ccc(F)cc3)ccc2O1 | inactive
C[C@@H]1CN([C@H](C)CO)C(=O)Cc2cc(NC(=O)CCC(F)(F)F)ccc2O[C@H]1CN(C)Cc1ccc(C(=O)Nc2ccccc2N)cc1 | inactive
C[C@@H]1CCCCO[C@H](CN(C)Cc2ccc(C(F)(F)F)cc2)[C@H](C)CN([C@H](C)CO)C(=O)c2cc(NC(=O)CCC(F)(F)F)ccc2O1 | inactive
C[C@@H]1CN([C@@H](C)CO)S(=O)(=O)c2ccc(C#CC(C)(C)O)cc2O[C@H]1CN(C)Cc1ccncc1 | inactive
CC(C)NC(=O)N(C)C[C@H]1OCCCC[C@@H](C)Oc2ccc(NC(=O)Nc3ccc(C(F)(F)F)cc3)cc2C(=O)N([C@H](C)CO)C[C@@H]1C | inactive
COc1ccc(S(=O)(=O)N(C)C[C@@H]2OCCCC[C@H](C)Oc3ccc(NC(=O)Nc4ccc(C(F)(F)F)cc4)cc3C(=O)N([C@H](C)CO)C[C@@H]2C)cc1 | inactive
C[C@H]1CN([C@@H](C)CO)C(=O)c2cc(NS(=O)(=O)c3ccc(Cl)cc3)ccc2O[C@H]1CN(C)Cc1ccc(C(=O)Nc2ccccc2N)cc1 | inactive
C[C@@H]1CN([C@H](C)CO)C(=O)c2cccc(NS(=O)(=O)c3ccc(F)cc3)c2O[C@H]1CN(C)Cc1ccc(-c2ccccc2)cc1 | active

Compound | cytotoxicity call
COc1ccc(S(=O)(=O)Nc2ccc3c(c2)C(=O)N([C@H](C)CO)C[C@H](C)[C@@H](CN(C)Cc2ccc(Oc4ccccc4)cc2)O3)cc1 | active
COc1ccc(NC(=O)Nc2ccc3c(c2)CC(=O)N([C@@H](C)CO)C[C@@H](C)[C@@H](CN(C)Cc2ccc(-c4ccccc4)cc2)O3)cc1 | active
O=C(OC1Cc2c(O)cc(O)cc2OC1c1cc(O)c(=O)c2c(O)c(O)cc(C3Oc4cc(O)cc(O)c4CC3O)c2c1)c1cc(O)c(O)c(O)c1 (configuration not stated) | inactive
C[C@H]1CN([C@@H](C)CO)C(=O)c2cc(NC(=O)CCCN(C)C)ccc2O[C@@H]1CN(C)C(=O)Nc1ccccc1 | inactive
CC(C)Oc1ccccc1OCc1cnnn1CC(=O)NS(=O)(=O)c1ccccc1OC(F)(F)F | inactive
C[C@H](CO)N1C[C@H](C)[C@@H](CN(C)C(=O)Nc2cccc3ccccc23)OCCCC[C@H](C)Oc2ccc(NS(=O)(=O)c3ccccc3)cc2C1=O | inactive
C[C@H](CO)N1C[C@H](C)[C@@H](CN(C)Cc2ccc(Cl)c(Cl)c2)OCCCC[C@H](C)Oc2ccc(NS(=O)(=O)c3ccccc3)cc2C1=O | active
COC(=O)C1=C(C)NC(C)=C(C(=O)OCCCN2CCC(c3ccccc3)(c3ccccc3)CC2)[C@H]1c1cccc([N+](=O)[O-])c1 | active
C[C@@H]1CN([C@H](C)CO)C(=O)Cc2cc(NS(C)(=O)=O)ccc2O[C@@H]1CN(C)C(=O)Nc1ccc2c(c1)OCO2 | inactive
C[C@H](CO)N1C[C@H](C)[C@@H](CN(C)S(=O)(=O)c2cn(C)cn2)Oc2ncc(/C=C/c3ccccc3)cc2C1=O | inactive
C[C@@H]1CN([C@@H](C)CO)C(=O)c2c(c3ccccc3n2C)-c2ccccc2CO[C@@H]1CN(C)S(=O)(=O)c1ccc(Cl)cc1 | inactive
C[C@@H]1CCCCO[C@H](CN(C)C)[C@@H](C)CN([C@H](C)CO)C(=O)c2cc(NC(=O)CCCN(C)C)ccc2O1 | inactive
Cc1ccc(S[C@]2(C(=O)NCc3ccccc3)CC(=O)N(Cc3ccccc3C(F)(F)F)[C@@H]2c2ccc(CO)cc2I)cc1 | inactive
COc1ccc(NC(=O)N(C)C[C@H]2Oc3ccc(NS(C)(=O)=O)cc3CC(=O)N([C@H](C)CO)C[C@H]2C)cc1 | inactive
Cn1cnc(S(=O)(=O)N2C[C@@H](O)COC[C@H]3O[C@H](CC(=O)NCc4ccc(F)cc4)CC[C@@H]32)c1 | inactive
COC(=O)[C@@H](NC(=O)Cn1cc(C(=O)NO)nn1)c1ccccc1 | active
COc1cc(-c2coc3cc(OCc4ccccc4)c(OC)c(O)c3c2=O)cc(OCc2ccccc2)c1OC | inactive
C[C@@H]1CN([C@H](C)CO)C(=O)c2cc(N(C)C)ccc2O[C@@H](C)CCCCO[C@@H]1CN(C)C(=O)Nc1ccc(C(F)(F)F)cc1 | inactive
COc1ccc(CCNC(=O)[C@@]2(Cc3ccccc3I)c3ccccc3C(=O)N(C3CCCCC3)[C@H]2c2ccc(CO)cc2)cc1 | inactive
O=C(C[C@H]1CC[C@H]2[C@@H](COC[C@@H](O)CN2C(=O)c2ccccc2)O1)N1CCOCC1 | inactive
C[C@H](CO)N1C[C@H](C)[C@H](CN(C)S(=O)(=O)c2ccc(Oc3ccccc3)nc2)OCc2cnnn2CCCC1=O | inactive
C[C@H](NC(=O)C[C@@H]1C[C@@H]2c3cc(NC(=O)Nc4ccc(C(F)(F)F)cc4)ccc3O[C@@H]2[C@H](CO)O1)c1ccccc1 | inactive

Compound | cytotoxicity call
COc1ccc2c(c1)c(CC(=O)O)c(C)n2C(=O)c1ccc(Cl)cc1 | inactive
C[C@@H](NC(=O)C[C@@H]1CC[C@@H](NC(=O)CN2CCOCC2)[C@@H](CO)O1)c1ccccc1 | inactive
C[C@@H]1CN([C@@H](C)CO)C(=O)Cc2cc(NC(=O)Nc3ccc(C(F)(F)F)cc3)ccc2O[C@@H]1CN(C)S(=O)(=O)c1ccc(Cl)cc1 | active
CCN1CCC[C@@H]1CN1CNC(=S)NC1 | active
O=C(N[C@H](c1ccc(F)cc1)c1ccc2ccccc2n1)C1CCN(Cc2ccc3ccccc3n2)CC1 | inactive
C[C@@H]1CCCCO[C@@H](CN(C)Cc2ccc(C(=O)O)cc2)[C@H](C)CN([C@H](C)CO)C(=O)c2cc(NC(=O)Nc3ccc(C(F)(F)F)cc3)ccc2O1 | inactive
C[C@@H]1CN([C@H](C)CO)C(=O)c2cccc(NC(=O)Nc3ccc(F)cc3)c2O[C@@H]1CN(C)Cc1ccc(C(F)(F)F)cc1 | inactive
C[C@@H]1CN([C@H](C)CO)C(=O)c2cc(NS(=O)(=O)c3ccc(F)cc3)ccc2O[C@@H]1CN(C)C(=O)Nc1ccc(C(F)(F)F)cc1 | inactive
C[C@@H]1CN([C@@H](C)CO)C(=O)c2cc(NC(=O)Cc3ccccc3)ccc2O[C@@H](C)CCCCO[C@@H]1CN(C)Cc1ccc(C(F)(F)F)cc1 | inactive
C[C@@H]1CCCCO[C@H](CN(C)CC2CC2)[C@@H](C)CN([C@H](C)CO)C(=O)c2cc(NC(=O)Nc3cccc4ccccc34)ccc2O1 | inactive
C[C@H]1CN([C@@H](C)CO)C(=O)Cc2cc(NC(=O)Nc3ccc(C(F)(F)F)cc3)ccc2O[C@@H]1CN(C)S(=O)(=O)c1ccc(Cl)cc1 | active
Nc1nc(Cl)nc(Cl)n1 | inactive
C[C@H](CO)N1C[C@H](C)[C@H](CN(C)S(=O)(=O)c2cccc(F)c2)Oc2ncc(Br)cc2C1=O | inactive
O=C(C[C@H]1C[C@@H]2c3cc(NC(=O)NC4CCCC4)ccc3O[C@@H]2[C@@H](CO)O1)NCc1ccc(-c2ccccc2)cc1 | active
CC(/C=C/C(=O)NO)=C\c1ccccc1OCc1cn(CC(=O)N2CCN(c3ccccc3)CC2)nn1 | inactive
COc1ccc(NC(=O)Nc2ccc3c(c2)CC(=O)N([C@@H](C)CO)C[C@H](C)[C@@H](CN(C)Cc2ccc(-c4ccccc4)cc2)O3)cc1 | inactive
C[C@@H]1CN([C@H](C)CO)C(=O)c2cccc(NS(=O)(=O)c3ccc(F)cc3)c2O[C@@H]1CN(C)Cc1ccc(-c2ccccc2)cc1 | inactive
C[C@@H]1CN([C@@H](C)CO)C(=O)c2cc(NC(=O)CCC(F)(F)F)ccc2O[C@@H](C)CCCCO[C@@H]1CN(C)S(=O)(=O)c1ccc(Cl)cc1 | inactive
Cc1ccc(S(=O)(=O)Nc2cccc3c2O[C@@H](CN(C)C(=O)Nc2cccc4ccccc24)[C@@H](C)CN([C@@H](C)CO)C3=O)cc1 | inactive
C[C@H](O)C#Cc1ccc2c(c1)O[C@@H](CN(C)C(=O)Nc1ccccc1)[C@@H](C)CN([C@@H](C)CO)S2(=O)=O | inactive
CC(C)NC(=O)Nc1ccc2c(c1)C(=O)N([C@H](C)CO)C[C@@H](C)[C@@H](CN(C)S(=O)(=O)c1ccccc1)O2 | inactive
